According to PubChem BioAssay AID1159580 (chemical genetic matrix, 2015):
In all, about 5,500 compounds went through this assay and about 2,000 (36%) were called active. Not shown: some 18% with an inconclusive outcome. Cut-off read from the data, not from the text of the source: active = normalized growth mostly below about 0.91 (no sharp cut-off); inconclusive = no clear call, values can overlap the other calls; inactive = mostly above about 0.92. Some of the results follow.

Test: chemical genetic growth profiling, strain panel (AID 1159580);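 note: tested at 20 µM; growth read once vehicle control cultures reached saturation at 30 °C; 1 = growth at the plate median or of vehicle wells; lower values mean less growth of the strain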
Details: S. cerevisiae deletion strains, growth OD
[1] = locus YAL040C, strain CLN3, hits give low values
[2] = locus YCL061C, strain MRC1 (second series), hits give low values
[3] = locus YDR363W, strain ESC2, hits give low values
[4] = locus YER002W, strain NOP16, hits give low values
[5] = locus YGR078C, strain PAC10, hits give low values
[6] = locus YJR075W, strain HOC1, hits give low values
[7] = locus YMR263W, strain SAP30, hits give low values
[8] = locus YMR307W, strain GAS1, hits give low values
[9] = locus YNL128W, strain TEP1, hits give low values
[10] = locus YNL175C, strain NOP13, hits give low values
[11] = locus YNL197C, strain WHI3, hits give low values
[12] = locus YNL224C, strain SQS1, hits give low values
[13] = locus YNL322C, strain KRE1, hits give low values
[14] = locus YOR083W, strain WHI5 (second series), hits give low values

Measured: normalized growth

COCC1=C(C(=O)OC(C)OC(=O)OC(C)C)N2C(=O)[C@@H](NC(=O)/C(=N\OC)c3csc(N)n3)[C@H]2SC1 (stereo partly drawn)
inactive: locus YAL021C, strain ccr4, hits give low values 0.98 | locus YAL026C, strain drs2, hits give low values 0.967 | locus YAL030W, strain snc1, hits give low values 0.982 | locus YBL061C, strain skt5, hits give low values 0.968 | locus YBR009C, strain hhf1, hits give low values 0.96 | locus YBR023C, strain chs3, hits give low values 0.982 | locus YBR171W, strain sec66, hits give low values 0.968 | locus YBR231C, strain swc5, hits give low values 0.967 | locus YBR279W, strain paf1, hits give low values 0.98 | locus YCL011C, strain gbp2, hits give low values 0.973 | locus YCL016C, strain dcc1, hits give low values 0.982 | locus YCL061C, strain MRC1, hits give low values 0.981 | locus YCL069W, strain vba3, hits give low values 0.976 | locus YCR088W, strain abp1, hits give low values 0.97 | locus YDL005C, strain med2, hits give low values 0.966 | locus YDL040C, strain nat1, hits give low values 0.977 | locus YDR001C, strain nth1, hits give low values 0.97 | locus YDR069C, strain doa4, hits give low values 0.971 | locus YDR137W, strain rgp1, hits give low values 0.93 | locus YDR159W, strain sac3, hits give low values 0.95 | locus YDR195W, strain ref2 0.927 | locus YDR297W, strain sur2, hits give low values 0.979 | locus YDR334W, strain swr1, hits give low values 0.976 | locus YDR335W, strain msn5, hits give low values 0.987 | locus YDR392W, strain spt3, hits give low values 0.919 | locus YEL003W, strain gim4, hits give low values 0.984 | locus YEL037C, strain rad23, hits give low values 0.969 | locus YEL061C, strain CIN8 (second series), hits give low values 0.971 | locus YER015W, strain faa2, hits give low values 0.98 | locus YER016W, strain bim1, hits give low values 0.98 | locus YER111C, strain swi4, hits give low values 0.972 | locus YER155C, strain BEM2 (second series), hits give low values 0.972 | locus YFR010W, strain ubp6, hits give low values 0.964 | locus YGL167C, strain pmr1, hits give low values 0.967 | locus YGL173C, strain kem1, hits give low values 0.968 | locus YGL227W, strain vid30, hits give low values 0.96 | locus YGL240W, strain doc1, hits give low values 0.981 | locus YGL253W, strain hxk2, hits give low values 0.986 | locus YHR013C, strain ard1, hits give low values 0.976 | locus YHR027C, strain rpn1, hits give low values 0.985 | locus YHR030C, strain SLT2, hits give low values 0.968 | locus YHR079C, strain IRE1, hits give low values 0.999 | locus YHR142W, strain chs7, hits give low values 0.982 | locus YJL092W, strain hpr5, hits give low values 0.972 | locus YJL095W, strain BCK1 (second series), hits give low values 0.989 | locus YJL095W, strain BCK1, hits give low values 0.977 | locus YJL115W, strain asf1, hits give low values 0.966 | locus YJL129C, strain trk1, hits give low values 0.974 | locus YJL154C, strain vps35, hits give low values 0.976 | locus YJL164C, strain tpk1, hits give low values 0.998 | locus YJL166W, strain qcr8, hits give low values 0.998 | locus YJL187C, strain SWE1, hits give low values 0.982 | locus YJR066W, strain TOR1, hits give low values 0.927 | locus YKL160W, strain elf1, hits give low values 0.994 | locus YKR026C, strain gcn3, hits give low values 0.962 | locus YKR091W, strain srl3, hits give low values 0.981 | locus YLL001W, strain dnm1, hits give low values 0.976 | locus YLL026W, hits give low values 0.971 | locus YLL041C, strain sdh2, hits give low values 0.992 | locus YLR027C, strain aat2, hits give low values 0.979 | locus YLR113W, strain HOG1, hits give low values 0.943 | locus YLR221C, strain rsa3, hits give low values 0.997 | locus YLR258W, strain gsy2, hits give low values 0.978 | locus YLR262C, strain YPT6 (second series), hits give low values 0.987 | locus YLR320W, strain mms22, hits give low values 0.983 | locus YLR342W, strain FKS1, hits give low values 0.973 | locus YLR357W, strain rsc2, hits give low values 0.929 | locus YLR370C, strain arc18, hits give low values 0.956 | locus YLR384C, strain iki3, hits give low values 0.976 | locus YML120C, strain ndi1, hits give low values 0.967 | locus YMR058W, strain fet3, hits give low values 0.981 | locus YMR125W, strain sto1, hits give low values 0.926 | locus YMR129W, hits give low values 0.97 | locus YMR205C, strain PFK2, hits give low values 0.937 | locus YMR231W, strain pep5, hits give low values 0.967 | locus YNL071W, strain lat1, hits give low values 0.986 | locus YNL183C, strain NPR1, hits give low values 0.945 | locus YNL209W, strain ssb2, hits give low values 0.986 | locus YNL248C, strain rpa49, hits give low values 0.99 | locus YNL322C, strain KRE1 (second series), hits give low values 0.982 | locus YNR049C, strain mso1, hits give low values 0.98 | locus YOR001W, strain rrp6, hits give low values 0.978 | locus YOR070C, strain gyp1, hits give low values 0.976 | locus YOR080W, strain dia2, hits give low values 0.967 | locus YOR083W, strain WHI5, hits give low values 0.993 | locus YOR106W, strain vam3, hits give low values 0.983 | locus YOR231W, strain MKK1, hits give low values 0.973 | locus YOR265W, strain rbl2, hits give low values 0.982 | locus YOR270C, strain vph1, hits give low values 0.951 | locus YOR290C, strain snf2, hits give low values 0.962 | locus YPL051W, strain arl3, hits give low values 0.994 | locus YPL078C, strain atp4, hits give low values 0.986 | locus YPL106C, strain sse1, hits give low values 0.982 | locus YPL240C, strain hsp82, hits give low values 0.99 | locus YPL256C, strain CLN2, hits give low values 0.974

CCCN1CCCC2Cc3[nH]ncc3CC21 (stereo not drawn)
inactive: [1] 0.972 | [2] 1 | locus YDR150W, strain NUM1, hits give low values 0.995 | [3] 1.02 | [4] 0.992 | [5] 0.997 | locus YGR229C, strain SMI1, hits give low values 0.989 | [6] 1 | [7] 0.997 | [8] 0.992 | [9] 0.989 | locus YNL153C, strain GIM3, hits give low values 1.1 | [10] 0.994 | [11] 0.992 | [12] 0.98 | [13] 1.02 | [14] 0.986 | locus YPL241C, strain CIN2, hits give low values 1

CC(C)NP(=O)(NC(C)C)OP(=O)(NC(C)C)NC(C)C
inactive: [1] 0.983 | [2] 1 | [3] 0.998 | [4] 0.995 | [5] 0.991 | [6] 1.01 | [7] 0.991 | [8] 0.995 | [9] 0.99 | [10] 0.991 | [11] 0.995 | [12] 0.991 | [13] 1.01 | [14] 0.991 | locus YPL055C, strain LGE1, hits give low values 1.01
